Results reported in the supplement of paper PMC12297408.
“And” between values parts separate entries of the source, which are not always exact repeats. Equal entries are not always repeated. Unmarked numbers belong to inactive results.

Tested on: Plasmodium falciparum NF54/iGP1_RE9H ulg8 stage V gametocytes
Experiment: gametocyte viability (luciferase signal relative to DMSO control) (% of DMSO control); higher = less gametocytocidal activity, active = 50 or less
Settings: exposure time: 72 h
Summary of the method: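 Stage V gametocytes of the NF54/iGP1_RE9Hulg8 line (day 12; ~2.5% gametocytemia, 3% hematocrit), in medium containing 0.5% Albumax II, were dispensed into 96-well plates with compounds spotted in nanolitre volumes from 10 mM DMSO stocks, for final concentrations of 10 µM or 1 µM in a single well each. After 72 h at 37 °C, 90 µl from each well was combined with 10 µl D-luciferin (30 mg/ml), and luminescence was measured on an IVIS Lumina II. Viability was expressed against the mean of the DMSO vehicle wells on the same plate.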

| SMILES | gametocyte viability (concentration: 1 µM) | gametocyte viability (concentration: 10 µM) |
| --- | --- | --- |
| CC(C)(C)c1cnc(CSc2cnc(NC(=O)C3CCNCC3)s2)o1 | 104 | 101 |
| Cn1cnc(-c2cc3nccc(Oc4ccc(NC(=S)NC(=O)Cc5ccccc5)cc4F)c3s2)c1 | 90.2 | 93.5 |
| N#CCNC(=O)c1ccc(-c2ccnc(Nc3ccc(N4CCOCC4)cc3)n2)cc1 | 98.5 | 97.1 |
| CN1CC[C@H](c2c(O)cc(O)c3c(=O)cc(-c4ccccc4Cl)oc23)[C@H](O)C1 [Flavopiridol (Alvocidib)] | 99.8 | 122 |
| Nc1ncnc2c1c(-c1cccc(OCc3ccccc3)c1)cn2C1CC(CN2CCCC2)C1 (configuration not stated) | 94.4 | 84 |
| Oc1cc(O)cc(/C=C/c2ccc(O)c(O)c2)c1 [Piceatannol] | 70.4 | 38.4 (active) |
| O=S(=O)(NCCNC/C=C/c1ccc(Br)cc1)c1cccc2cnccc12 | 99 | 93.1 |
| COCc1cc(O)c(O)c(O)c1-c1c(COC)cc(O)c(O)c1O | 104 | 92.3 |
| O=c1c(O)c(-c2ccc(O)c(O)c2)oc2cc(O)cc(O)c12 [Quercetin (Sophoretin)] | 105 | 108 |
| Cc1c(NC(=O)OC[C@@H]2COCCN2)cn2ncnc(Nc3ccc4c(cnn4Cc4cccc(F)c4)c3)c12 | 85.8 | 96 |
| COc1cc(Nc2ncc3c(n2)-c2ccc(Cl)cc2C(c2c(F)cccc2OC)=NC3)ccc1C(=O)O [MLN8237 (Alisertib)] | 95 | 94.6 |
| C=CC(=O)N1CCC[C@@H](n2nc(-c3ccc(Oc4ccccc4)cc3)c3c(N)ncnc32)C1 | 106 | 104 |
| Oc1ccc(-c2nc(-c3ccc(F)cc3)c(-c3ccncc3)[nH]2)cc1 | 112 and 117 | 115 and 132 |
| COc1ccc(-c2cc3c(C)nc(N)nc3n([C@H]3CC[C@H](OCCO)CC3)c2=O)cn1 | 95.3 | 84.2 |
| O=S(=O)(c1cccc2c(Cl)cccc12)N1CCCNCC1 | 93.2 | 90 |
| Nc1ncnc2c1c(I)cn2[C@@H]1O[C@H](CO)[C@@H](O)[C@H]1O [5-Iodotubericidin] | 103 | 113 |
| CNC(=O)c1cc(Oc2ccc(NC(=O)Nc3ccc(Cl)c(C(F)(F)F)c3)cc2)ccn1 [Sorafenib (Nexavar)] | 114 | 115 |
| COc1cc2ncnc(Nc3cccc(Br)c3)c2cc1OC | 95.6 | 114 |
| CCS(=O)(=O)Nc1ccc2[nH]c(O)c(C(=Nc3ccc(CN4CCCCC4)cc3)c3ccccc3)c2c1 [Hesperadin] | 110 | 108 |
| COc1cc2c(Oc3ccc(NC(=O)C4(C(=O)Nc5ccc(F)cc5)CC4)cc3F)ccnc2cc1OCCCN1CCOCC1 | 86.7 | 91.5 |
| C[C@@H]1CN(CC(=O)Nc2ccc3c(c2)Cc2cccc(-c4cc(=O)cc(N5CCOCC5)o4)c2S3)C[C@H](C)O1 | 86 | 68 |

| SMILES | gametocyte viability (concentration: 1 µM) | gametocyte viability (concentration: 10 µM) |
| --- | --- | --- |
| CO[C@@H](C(=O)N1Cc2[nH]nc(NC(=O)c3ccc(N4CCN(C)CC4)cc3)c2C1)c1ccccc1 | 89.5 | 71.6 |
| COC(=O)c1ccc2c(C(=Nc3ccc(N(C)C(=O)CN4CCN(C)CC4)cc3)c3ccccc3)c(O)[nH]c2c1 [BIBF1120 (Vargatef)] | 96 | 108 |
| Cc1cc2ncc(-c3ccccc3)nc2cc1C | 91.2 | 70.6 |
| O=C1NC(=O)/C(=C/c2ccc(-c3ccc(F)cc3O)o2)S1 | 100 | 110 |
| CC1(C)CNc2cc(NC(=O)c3cccnc3NCc3ccncc3)ccc21 [Motesanib Diphosphate] | 97 | 97.4 |
| CNC(=O)c1ccc(C)c(-n2c(C)cc(OCc3ccc(F)cc3F)c(Br)c2=O)c1 | 100 | 108 |
| CO[C@@H]1[C@H](N(C)C(=O)c2ccccc2)C[C@H]2O[C@]1(C)n1c3ccccc3c3c4c(c5c6ccccc6n2c5c31)C(=O)NC4 | 91.1 | 95.9 |
| COc1cc2nccc(Oc3ccc(NC(=O)Nc4ccc(F)cc4F)c(F)c3)c2cc1OC | 94.9 | 85 |
| CN(C)c1ccc(-c2nc3ncc(Cl)c(N4CCN(CC(=O)Nc5nccs5)CC4)c3[nH]2)cc1 | 82.4 | 101 |
| c1ccc2c(-c3cnn4cc(-c5ccc(N6CCNCC6)cc5)cnc34)ccnc2c1 | 106 | 73.3 |
| Cc1ccc(C(=O)Nc2ccc(CN3CCN(C)CC3)c(C(F)(F)F)c2)cc1C#Cc1cnc2cccnn12 | 111 | 130 |
| Cc1nc(NC(=O)N2CCC[C@H]2C(N)=O)sc1-c1csc(C(C)(C)C)n1 | 101 | 92.9 |
| CC(C)(C)c1cc(C=C(C#N)C(N)=S)cc(C(C)(C)C)c1O | 103 | 102 |
| CN1CCN(CCOc2cc(OC3CCOCC3)c3c(Nc4c(Cl)ccc5c4OCO5)ncnc3c2)CC1 [Saracatinib (AZD0530)] | 94.4 | 92.2 |
| CC1CNCCN1S(=O)(=O)c1cccc2cnccc12 (configuration not stated) | 97.5 | 97.9 |
| CO[C@H]1C[C@@H]2CC[C@@H](C)[C@@](O)(O2)C(=O)C(=O)N2CCCC[C@H]2C(=O)O[C@H]([C@H](C)C[C@@H]2CC[C@@H](OCCO)[C@H](OC)C2)CC(=O)[C@H](C)/C=C(\C)[C@@H](O)[C@@H](OC)C(=O)[C@H](C)C[C@H](C)/C=C/C=C/C=C/1C [Everolimus (RAD001)] | 91 | 94.2 |
| O=c1cc(N2CCOCC2)oc2c(-c3cccc4c3sc3ccccc34)cccc12 | 106 | 105 |
| C=CC(=O)Nc1cccc(Oc2nc(Nc3ccc(N4CCN(C)CC4)cc3OC)ncc2Cl)c1 | 91.9 | 97.3 |
| Cc1ccc(-c2nn(C(C)(C)C)c3ncnc(N)c23)cc1 | 103 | 105 |
| C[C@@H](Oc1cc(-c2cnn(C3CCNCC3)c2)cnc1N)c1c(Cl)ccc(F)c1Cl | 88.7 | 30.2 (active) |
| N#C/C(=C\c1ccc(O)c(O)c1)C(=O)Nc1ccccc1 | 99.6 | 104 |

| SMILES | gametocyte viability (concentration: 1 µM) | gametocyte viability (concentration: 10 µM) |
| --- | --- | --- |
| Cn1c(=O)c(F)c(Nc2ccc(I)cc2F)c2c(=O)n(C[C@@H](O)CO)cnc21 | 108 | 114 |
| COc1cc2c(Oc3ccc4[nH]c(C)cc4c3F)ncnc2cc1OCCCN1CCCC1 [Cediranib (AZD2171)] | 88.6 | 90.7 |
| CNC(=O)CN1CCC(Oc2cc3c(Nc4cccc(Cl)c4F)ncnc3cc2OC)CC1 | 103 | 106 |
| O=C(Nc1ccc(OC(F)(F)F)cc1)c1sccc1NCc1ccnc2ccccc12 | 96.9 | 86.6 |
| FC(F)(F)c1ccc(/C=C/c2nc(COc3ccc(CCCCn4ccnn4)cc3)co2)cc1 [Mubritinib (TAK 165)] | 95.1 | 104 |
| O=c1cc(-c2cccc3c2Sc2ccccc2S3)oc(N2CCOCC2)c1 | 110 | 107 |
| N#Cc1c(O)c2c(-c3ccc(-c4ccccc4O)cc3)csc2[nH]c1=O | 97.7 | 105 |
| COc1cc2c(N3CCN(C(=O)Nc4ccc(OC(C)C)cc4)CC3)ncnc2cc1OCCCN1CCCCC1 [Tandutinib (MLN518)] | 98.8 | 91.8 |
| CC(=O)Nc1cccc(-n2c(=O)n(C3CC3)c(=O)c3c(Nc4ccc(I)cc4F)n(C)c(=O)c(C)c32)c1 | 102 | 82.7 |
| COc1ncc(-c2ccc3nccc(-c4ccnnc4)c3c2)cc1NS(=O)(=O)c1ccc(F)cc1F | 100 | 103 |
| Cn1c(=O)n(-c2ccc(C(C)(C)C#N)cc2)c2c3cc(-c4cnc5ccccc5c4)ccc3ncc21 | 96.8 | 104 |
| CNC(=O)Nc1ccc(-c2nc(N3CC4CCC(C3)O4)c3cnn(C4CCC5(CC4)OCCO5)c3n2)cc1 | 103 | 108 |
| Cc1c(CN2CCN(C(=O)[C@H](C)O)CC2)sc2c(N3CCOCC3)nc(-c3cnc(N)nc3)nc12 | 106 | 109 |
| Cc1cc(=O)c2c(O)c3c(O)cc(O)c4c5c(O)cc(O)c6c(O)c7c(=O)cc(C)c8c1c2c(c34)c(c65)c78 [Hypericin] | 103 | 100 |
| CNC(=O)c1cc(Oc2ccc(NC(=O)Nc3cc(C(C)(C)C)nn3-c3ccc4ncccc4c3)c(F)c2)ccn1 [DCC-2036 (Rebastinib)] | 103 | 107 |
| N#CC(=C(/N)Sc1ccccc1N)/C(C#N)=C(\N)Sc1ccccc1N | 94.3 | 95.9 |
| Cn1cc(-c2cnn3c(N)c(Br)c([C@@H]4CCCNC4)nc23)cn1 | 114 | 85.8 |
| COc1cc(Nc2ncc(F)c(Nc3ccc4c(n3)NC(=O)C(C)(C)O4)n2)cc(OC)c1OC [R406(free base)] | 96.3 | 103 |
| CN(C)C/C=C/C(=O)Nc1cc2c(Nc3ccc(F)c(Cl)c3)ncnc2cc1O[C@H]1CCOC1 [Afatinib (BIBW2992)] | 92 | 93.5 |
